# Rab9 prom act = Rab9 promoter activation; Huh7 Rab9 promoter-luciferase reporter, luminescence, 24 h; Potency, µM (highest dose often 9.22 µM), inactives show at the top dose activation, negative = inhibition, most hits filed as activators; 2.8% of 320,000 active; AID 485297; further: % of control where 0% means no effect; nearly all actives have a fitted effect of over 60% in size
#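 Cells were plated at 1500 per well in reduced-serum medium with 10% FBS and left 2 h. Compound in DMSO was then added for 24 h at 37 °C. Reporter signal was read by luminescence after 10 min with luciferase detection reagent.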
# ELG1 genotoxic = induces genotoxicity in HEK293T cells with luciferase-tagged ELG1 | HEK293T ELG1-luciferase reporter, luminescence, 16 h | Potency, µM (titrated, usually from 46 µM), for the others: at the top dose activity change, positive = activation, usual class: activators | 1.3% of 330,000 active; further: % of control where 0% means no effect; nearly all actives have a fitted effect of over 60% in size
#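 ELG1-luciferase HEK293T cells, 2,000/well; compound pinned in; 16 hr, 37 °C, 5% CO2; ONE-Glo, 30 min RT; luminescence on CCD imager.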
# SMN2 splice enh = SMN2 splice variant enhancement | 2.8% of 210,000 active | Potency, µM (doses to about 46.1 µM), for inactives: at the highest dose activity change, positive = activation, actives largely listed as activators | HEK293 SMN2-luciferase splicing reporter, luminescence, 30-36 h; further: % of control where 0% means no effect; nearly all actives have a fitted effect of over 55% in size
#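 HEK293 cells carry an SMN2 minigene-luciferase reporter in which exon 7 inclusion puts luciferase in frame. Cells were seeded at 2000 cells/well, attached for 10-12 hours, then exposed to compounds for 30-36 hours at 37C before ONE-Glo luminescence.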
# FLuc counter = firefly luciferase modulation, counter-screen for miR-21 project. P08659. purified FLuc, Km substrates, luminescence inhibition. Potency, µM (doses to about 57.5 µM), for inactives: top-dose activity change, negative = inhibition, most hits filed as inhibitors. 6.9% of 360,000 active;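 further: plate controls were vehicle for no effect and reference inhibitor for full effect; nearly all actives have a fitted effect of over 55% in size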
# Target sequence (P08659 whole entry, looked up): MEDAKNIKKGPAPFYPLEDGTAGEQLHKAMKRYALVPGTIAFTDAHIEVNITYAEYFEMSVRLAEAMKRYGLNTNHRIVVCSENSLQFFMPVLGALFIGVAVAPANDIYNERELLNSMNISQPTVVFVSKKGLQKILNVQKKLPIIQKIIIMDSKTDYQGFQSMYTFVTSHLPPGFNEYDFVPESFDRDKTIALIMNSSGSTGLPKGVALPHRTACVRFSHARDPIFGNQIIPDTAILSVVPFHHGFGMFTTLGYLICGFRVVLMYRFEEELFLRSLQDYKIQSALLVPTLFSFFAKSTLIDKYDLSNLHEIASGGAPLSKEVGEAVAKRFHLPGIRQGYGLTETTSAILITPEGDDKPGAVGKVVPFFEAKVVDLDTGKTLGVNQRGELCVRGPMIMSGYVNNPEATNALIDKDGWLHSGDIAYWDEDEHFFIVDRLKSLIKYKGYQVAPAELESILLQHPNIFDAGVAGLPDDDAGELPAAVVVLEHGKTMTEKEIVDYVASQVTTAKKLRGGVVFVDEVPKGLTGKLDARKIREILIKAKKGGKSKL
#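 Purified P. pyralis luciferase (10nM final) with 10uM D-luciferin and 10uM ATP (Km levels) in 50mM Tris acetate pH 7.5, 10mM Mg acetate, 0.01% Tween-20, 0.05% BSA; qHTS 6-point titration, ~60 µM downward; luminescence read.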
# NPC1 promoter act = activators of NPC1 promoter | 2.4% of 320,000 active | Huh7 NPC1 promoter luciferase reporter, 24 h | AID 485313 | Potency, µM (highest dose often 9.22 µM), inactives show at the top dose activation, usual class: activators; further: % of control where 0% means no effect; nearly all actives have a fitted effect of over 60% in size
#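 In 1536-well qHTS, Huh7 cells harboring an NPC1 promoter–luciferase construct received compound for 24 h; activation was quantified by luminescence following luciferase reagent addition.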
# * = called active by the depositor; u = inconclusive; x = no result given; [ ] = another dose, or the depositor's remark. A selection: hits, their analogues and other compounds. The true share with any hit is near 7.4%. The call rests on the fitted dose curve; in most records, active means well fitted curve in the direction sought with a large enough effect; inconclusive means small, poorly fitted or top-dose-only effect, or another doubt; inactive means no such curve, though single readings can be large; an effect the other way counts as inactive or inconclusive. Potency means the concentration at half of the fitted maximal effect.
SMILES,Rab9 prom act,ELG1 genotoxic,SMN2 splice enh,FLuc counter,NPC1 promoter act
COc1ccccc1NC(=O)COc1ccc2ccccc2c1,1%,2%,x,15µM*,2%
CCOc1ccc(NC(=O)c2ccc(-c3csc(C)n3)cc2)cc1,-5%,-12%,x,-3%,0%
Nc1[nH]n(-c2ccccc2)c(=O)c1N=Nc1ccc2c(c1)OCO2,3.2µM*,u,x,2.4µM*,3.5µM*
CC(=O)Nc1ccc(S(=O)(=O)Nc2cccc(-c3nc4ccccc4o3)c2)cc1,-6%,-7%,-26%,-16%,-3%
O=C1c2ccccc2NC(c2ccc(-c3cccs3)o2)N1O (stereo unspecified),1%,u,x,12µM*,10%
CCc1cc(C(=O)OC)c(NC(=O)c2ccoc2C)s1,6%[1.84 µM],-1%,x,-1%,-2%
CCC(C)C(NC(=O)c1ccc(Cl)cc1)C(=O)O (stereo unspecified),2%,0%,x,3%[2.3 µM],2%
Cc1nc2ccc(-c3ccccc3)cc2o1,15%,8%,-6%,17µM*,14%
Cc1cccc2cc3c(N)c(C#N)sc3nc12,-3%,1%,-6%,u,-1%
COC(=O)c1cc(S(=O)(=O)NCCN2CCN(c3ccccc3F)CC2)c[nH]1,0%,0%[9.26 µM],x,-3%,-1%
O=C(Nc1ccc(F)cc1F)c1csc(-c2cccs2)n1,u,-5%,u,6.7µM*,0%
NC(=O)N/N=C/c1cn(-c2ccccc2)nc1-c1cccs1,u,u,18µM*,2.1µM*,u
CC(=O)CSc1nc2c(c(=O)[nH]c(=O)n2C)n1Cc1cccc(Br)c1,0%,21µM*,x,1%,-1%
O=C(Nc1ccccc1)c1nc2ccccc2s1,2.5µM*,2.9µM*,3.2µM*,1.1µM*,2.8µM*
O=C(COc1ccc(F)cc1)Nc1nnc(C2CCCCC2)s1,15%,7%,x,0%,2%
O=C(CCCOc1ccccc1)N1CCCCC1,u,0.46µM*,2.5µM*,1.5µM*,0.5µM*
Cc1nnc(SCC(=O)Nc2nsc(-c3ccccc3)n2)s1,17%,-4%,16%,u,10%
COC(=O)c1sc2nc3c(cc2c1N)COC(C)(C)C3,3.5µM*,8.2µM*,9%,11µM*,2.8µM*
CC1CN(C(=O)Cc2ccc(-c3ccccc3)cc2)CC(C)O1 (stereo unspecified),2%,-5%,-43%,-1%,-4%
c1cnc(Sc2ccc3nnnn3n2)nc1,-4%,-3%,-20%,-2%,-6%
Cc1cccc(-c2nnc(-c3ccc(N)cc3)o2)c1,2.8µM*,u,4.5µM*,3.4µM*,u
Cc1c(NC(=O)c2ccc(-c3ccccc3)cc2)cccc1C(=O)O,u,0.29µM*,x,0.6µM*,u
CC(=O)Oc1ccc(C(=O)Nc2ccccc2C(=O)Nc2cccc(C(=O)O)c2)cc1,1%,12%,x,4.3µM*,0%
Cc1noc(C)c1NC(=O)N(C)C[C@H]1Oc2ccc(NC(=O)Nc3ccc4c(c3)OCO4)cc2C(=O)N([C@H](C)CO)C[C@@H]1C,x,-2%,x,x,x
Cc1cc(C)n(CCNC(=O)c2cc(COc3ccc(F)cc3Cl)on2)n1,-3%,-11%,x,u,3%
SMILES,Rab9 prom act,ELG1 genotoxic,SMN2 splice enh,FLuc counter,NPC1 promoter act
Cc1cc(OCc2cc(C(=O)N(C)C3CCOCC3)no2)cc(C)c1Cl,4µM*,18%,x,21µM*,3.5µM*
NS(=O)(=O)c1ccc(CCNC(=O)/C=C/c2ccccc2[N+](=O)[O-])cc1,-2%,-12%,-12%,1%,-2%
Cc1ccc(C(=O)NC(=S)NCC(=O)c2ccccc2)cc1,25%,5%,25%,u,14%
Cc1ccc(S(=O)(=O)N/N=C/c2cccn2-c2ccc(Cl)cc2)cc1,u,11%,-20%,0.54µM*,u
COc1ccc(/C(C)=N/Nc2nncc3ccccc23)cc1,0.71µM*,u,x,1.3µM*,1.6µM*
COc1cccc(/C=C2\CCc3ccccc3C2=O)c1,u,2.6µM*,x,0.15µM*,u
COc1ccccc1CNc1ncncc1-c1cccc(C#N)c1,x,x,-4%,x,x
CC[C@H]1C2=C3C(CC[C@H]4C(OCc5ccc(F)cc5C(F)(F)F)OC[C@](C)([C@@H]34)N(C(=O)OC(C)(C)C)C2)C(COC)C1COC (stereo partly specified),x,x,-5%,x,x
COc1ccc(-c2noc(COc3ccc4c(c3)OCO4)n2)cc1,2%,0%,2%,5%,-4%
CCOC(=O)Cc1csc(NC(=O)c2sc3nc4ccc(C)cc4cc3c2N)n1,11%,u,13%,u,3%
Cc1ccc(Cl)cc1NC(=O)C1CCCN1S(=O)(=O)c1ccc(-c2ccc(=O)[nH]n2)s1 (stereo unspecified),7%,-3%,x,0%,-8%
CCc1ccc(S(=O)(=O)NCC2(N3CCOCC3)CCCCC2)cc1,0%,2%,x,3%,-5%
Cc1nc(CSc2ccc(Br)cc2)cs1,4%,12%,x,17µM*,-1%
COc1cccc(OCc2cc(C(=O)NCCc3cccc(C)n3)no2)c1,-2%,0%,x,3%,-3%
c1ccc(NCc2nc(-c3ccccc3)no2)cc1,u,23µM*,u,17µM*,u
COc1ccc(NC(=O)c2ccc3nc(C)sc3c2)cc1,1µM*,u,x,u,1µM*
COc1ccc(CN2CCC(C(=O)Nc3ccc(Oc4ccccc4)nc3)CC2)cc1F,-30%,4%,x,-2%,-21%
Cc1cc(=O)[nH]c(N=N/C(=N/Nc2ccccc2C)c2ccccc2)n1,-29%,4%,-94%,-20%,-16%
CCCCCC(C)N (stereo unspecified),x,x,-2%,x,x
COc1ccccc1N1C(C)=CC(=C(C#N)c2nc3ccccc3s2)C=C1C,3%,14%,-43%,3µM*,16%
CCCCC(=O)N1CCCC(c2nc(-c3cccc(OC)c3)no2)C1 (stereo unspecified),u,14%,x,17µM*,u
O=C(NCCCN1CCOCC1)C(c1ccccc1)c1ccccc1,7%,-5%,x,-2%,1%
CSC(C(=O)c1cc2ccccc2o1)c1ccccc1 (stereo unspecified),3.2µM*,9%,x,u,u
C=CCn1c(N/N=C/c2ccc(O)cc2)nc2ccccc2c1=O,30%,u,-1%,2.4µM*,-2%
CSc1ccccc1OCc1cc(C(=O)N(C)Cc2ccncn2)no1,2µM*,16µM*,x,15µM*,2µM*
SMILES,Rab9 prom act,ELG1 genotoxic,SMN2 splice enh,FLuc counter,NPC1 promoter act
COc1ccc(NC(=O)Nc2cccc(OCc3cc(=O)n4cccc(C)c4n3)c2)c(OC)c1,x,x,x,-11%,x
CC#C[C@@H](CC)c1ccc2ccn(C)c2c1,-6%,0%,x,u,12%
COc1ccc(-c2cc(C(=O)NC(C)C)no2)cc1,1.1µM*,6.5µM*,13µM*,5.4µM*,2.5µM*
Clc1ccc(-c2nnc3sc(-c4ccccn4)nn23)cc1,2%,1%,-1%,-1%,-5%
COc1cc(CC(=O)OCc2ccccc2F)cc(OC)c1OC,7%,2%,x,-10%,3%
Cc1cc(C(=O)CSc2nnc(Nc3ccccc3F)s2)c(C)n1CC1CCCO1 (stereo unspecified),-2%,-6%,-9%,15µM*,-3%
